Assay outcomes as filed in PubChem BioAssay.
The list is not random: actives were taken first. Their share in the collection is about 1.8%.
EWS-Fli inh: blocks EWS/Fli oncoprotein-driven transcription; A673 NR0B1-luciferase reporter, viability-normalised; inhibition, % at 12.6 µM; actives 0.67% (n = 350,000); AID 651661;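 active = mean inhibition of at least 50% after viability correction, with every replicate also passing that limit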;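 also: firefly luciferase signal divided by Alamar Blue viability fluorescence both relative to DMSO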
RAD54 inh: inhibitors of human RAD54 branch migration; AID 602329; RAD54 Holliday junction branch migration, FAM/BHQ fluorescence; actives 0.14% (n = 360,000); inhibition, % at 10.4 µM; Q92698;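 active = mean normalized replicate activity at least 40 and at least half of replicates scoring 40 or more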;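 also: 0% = median of neutral control wells and 100% = median of positive control wells; inhibitors cause a drop in the FAM fluorescence signal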
Target sequence (Q92698 whole entry, looked up): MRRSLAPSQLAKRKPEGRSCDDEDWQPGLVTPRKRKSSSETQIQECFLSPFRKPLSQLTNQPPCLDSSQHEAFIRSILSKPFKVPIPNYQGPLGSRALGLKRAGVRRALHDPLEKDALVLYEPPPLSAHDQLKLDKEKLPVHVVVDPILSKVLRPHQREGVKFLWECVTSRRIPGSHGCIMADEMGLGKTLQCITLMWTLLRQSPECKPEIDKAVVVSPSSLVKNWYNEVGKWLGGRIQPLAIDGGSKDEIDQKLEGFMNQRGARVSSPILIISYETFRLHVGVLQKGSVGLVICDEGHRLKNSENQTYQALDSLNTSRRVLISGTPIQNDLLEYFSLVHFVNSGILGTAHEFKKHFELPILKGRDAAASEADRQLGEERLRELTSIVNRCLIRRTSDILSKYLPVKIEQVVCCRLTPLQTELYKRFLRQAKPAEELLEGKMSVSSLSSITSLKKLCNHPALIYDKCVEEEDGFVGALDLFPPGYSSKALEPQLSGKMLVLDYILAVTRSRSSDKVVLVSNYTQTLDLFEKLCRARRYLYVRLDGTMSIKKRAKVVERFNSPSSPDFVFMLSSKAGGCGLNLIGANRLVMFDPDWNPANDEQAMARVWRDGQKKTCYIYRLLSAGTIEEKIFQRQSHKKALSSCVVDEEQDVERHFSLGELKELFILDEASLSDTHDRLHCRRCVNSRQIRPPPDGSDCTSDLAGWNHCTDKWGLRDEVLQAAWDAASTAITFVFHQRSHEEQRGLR
LGR2 inh: inhibitors of bursicon-induced Drosophila LGR2 receptor cAMP signaling. HEK293 LGR2, CRE-luciferase, bursicon-stimulated, 4 h. inhibition, % at 9.99 µM. actives 0.35% (n = 380,000). AID 720647;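 active = drop in luminescence signal, shown as inhibition above about 50% in the replicate tests, limit read from the data, passing the limit was not always enough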;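 also: agonist challenge used bursicon conditioned medium at about half maximal strength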
INS-1E GSIS act: GLuc luminescence reporter in INS-1E cells, primary screen for activators of glucose-dependent secretion of insulin; INS-1E GLuc reporter insulin secretion, 2-3 h; activation, % at 16.6 µM; actives 0.61% (n = 370,000); AID 743287;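 active = lowest replicate activation of at least 40%, so every replicate reaches that level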;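 also: 0% = median of neutral control wells and 100% = median of IBMX positive control wells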
CFTR F508del cor: CFTR F508del correction in bronchial cells. CFBE cells, YFP halide quenching; stimulated with forskolin plus potentiator P3; % fluorescence drop versus neutral controls. activity (quench increase), % at 7.58 µM. actives 0.36% (n = 350,000). AID 720511;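 active = mean added fluorescence quench of at least 8% versus neutral control, with both replicates also reaching 8%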;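 also: cells transiently co-express mutant CFTR-F508del with the halide-sensitive YFP; corrector assay measuring rescue of mutant channel to the surface after 24 h compound exposure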
RAD52 anneal inh: inhibitors of human RAD52 DNA annealing; recombinant RAD52 DNA annealing, FRET fluorescence; inhibition, % at 18.7 µM; actives 0.46% (n = 360,000); AID 651710;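 active = every replicate showing at least 50% inhibition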
DNA binder FP: counter-screen for RAD52 inhibitors: DNA binding compounds; shares compounds with RAD52 anneal inh; Salmon sperm DNA/acridine orange FP displacement; AC50, µM; actives 8% (n = 1,000);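 active = fitted half-maximal concentration for signal loss at or below twice the highest dose tested, in every separate run, actives reach about 64 µM in these data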
Numbers without * were called inactive; i = inactive; . = no result shown; ! = not active in a repeat.

SMILES	EWS-Fli inh	RAD54 inh	LGR2 inh	INS-1E GSIS act	CFTR F508del cor	RAD52 anneal inh	DNA binder FP
COC(=O)Cn1c(O)c(N=NC(=O)c2ccc3c(c2)OCO3)c2ccccc21	-15	.	-6	-2	-2	-10	.
O=C1Nc2cc(C(=O)NCCCN3CCCC3)ccc2S/C1=C\c1ccccc1	23	10	5	-4	1	84*	i
NCCNCCNCCN	-3	21	-10	-4	0	94*	i
Cn1c(C(=O)NCCCN2CCCCCC2)cc2c(=O)n(C)c3ccccc3c21	-11	44	15	-6	-4	52*	i
O=c1[nH]c(C2CCN(S(=O)(=O)c3ccc(C(F)(F)F)cc3)CC2)nc2c1nnn2Cc1ccc(F)cc1	8	5	-9	-6	6	-14	.
COc1ccc(NC(=O)Nc2ccc3c(c2)C(=O)N([C@H](C)CO)C[C@@H](C)[C@@H](CN(C)Cc2ccc4c(c2)OCO4)OCCCC[C@H](C)O3)cc1	11	-4	8	-19	-1	59*!	i
Cc1noc(C)c1S(=O)(=O)Nc1cccc2c1O[C@@H](CN(C)CC1CCCCC1)[C@@H](C)CN([C@H](C)CO)C2=O	-12	-5	8	-1	-3	-9	.
Cc1cc(N2CCN(C)CC2)nc2ccc(NC(=S)N3CCN(c4ccc(Cl)cc4)CC3)cc12	10	20	-3	-21	-4	90*	i
NCC[C@H](O)C(=O)N[C@@H]1C[C@H](N)[C@@H](O[C@H]2O[C@H](CN)[C@@H](O)[C@H](O)[C@H]2O)[C@H](O)[C@H]1O[C@H]1O[C@H](CO)[C@@H](O)[C@H](N)[C@H]1O	-9	100*	.	.	-4	57*	i
CCOc1ccccc1NC(=O)CSc1nnc(Cc2ccc(OC)cc2)c(=O)n1N	-3	-3	7	3	2	-2	.
COc1ccc(/C(C#N)=C/c2ccccn2)cc1	-81	-6	-82	-5	-1	-1	.
CCN(CC)S(=O)(=O)c1ccc2oc(C(=O)NCCCN3CCOCC3)c(C)c2c1	.	-19	.	.	.	.	.
NC(=O)c1cnn(-c2cc(Oc3ccccc3)ncn2)c1N	-59	4	-15	1	-2	-16	.
CC1=C(C)N(C)[C@H](c2ccccc2Br)[C@H](O)C1=O	-11	6	-16	0	2	-6	.
CCc1ccc(N2CC(C(=O)N/N=C/c3ccccc3OC)CC2=O)cc1 (stereo not drawn)	-14	-5	4	-28	-2	-2	.
Cc1cc(N2CCNC[C@@H]2C)ccc1N1CCN(Cc2ccccc2)[C@@H](C)C1	23	.	-4	.	-1	51*	i
CC(Sc1nnc(NC(=O)c2cc3ccccc3oc2=O)s1)c1ccccc1 (stereo not drawn)	6	7	4	0	3	53*	i
CCOc1ccccc1NC(=O)C1CCCN1S(=O)(=O)c1ccc2c(c1)C(C)(C)C(=O)N2C (stereo not drawn)	12	0	-2	7	1	-9	.
CCc1ccc2nc(N(CCCN(C)C)C(=O)c3ccc(S(=O)(=O)N4CCCc5ccccc54)cc3)sc2c1	.	10	21	-51	2	71*	i
C[C@H]1CN([C@@H](C)CO)C(=O)c2cccc(NC(=O)NC3CCCCC3)c2O[C@H]1CN(C)Cc1ccc(Cl)c(Cl)c1	11	2	-7	-49	2	11	.
C[C@@H]1CN([C@H](C)CO)C(=O)c2cc(NC(=O)c3ccncc3)ccc2O[C@@H]1CN(C)Cc1ccc(C(=O)Nc2ccccc2N)cc1	47	-4	-16	24	0	2	.
CCCC[C@@H]1CNCCN1CCc1cc(C(F)(F)F)cc(C(F)(F)F)c1	13	-14	10	-43	2	5	.
O=C(NC1CCCC1)N1CCCCN2[C@H](C1)[C@@H](c1ccc(/C=C/c3ccccc3)cc1)[C@@H]2CO	15	-3	18	-15	-4	3	.
NC(N)=Nc1nc(-c2ccccc2)c2ccccc2n1	1	51*	.	-12	0	64*	i
CSc1nnc(NC(=O)c2nc(S(=O)(=O)Cc3ccccc3)ncc2Cl)s1	.	0	-16	-8	-1	-11	.
COc1ccc(C)c2sc(N(CCN(C)C)C(=O)c3cccc(N4C(=O)CCC4=O)c3)nc12	0	.	7	12	-3	70*	i
COc1cccc2nc3c(C(=O)NCCN(C)C)cccc3cc12	41	.	1	-2	5	81*	34µM*
